# This is one part of a sample in which hits are shown more often than they occur.
# HIV RNase H inh-1: inhibitors of HIV-1 reverse transcriptase RNase H; P04585; RT-RNase H RNA/DNA duplex cleavage, fluorescence; inhibition, % at 10 µM; 1.9% of 65,000 active; AID 565; in the data active means inhibition above about 50%
# HIV RNase H inh-2: confirmation of HIV-1 reverse transcriptase RNase H inhibitors | Recombinant RT RNase H, fluorescent RNA/DNA duplex cleavage | shares compounds with HIV RNase H inh-1 | 39% of 1,000 active | inhibition, % at 10 µM | AID 651; in the data active means inhibition above about 48%; inconclusive means no clear call, values can overlap the other calls
# * marks the source's active call; other numbers are inactive results; ? = inconclusive.
SMILES,HIV RNase H inh-1,others
Cc1nn(C(=O)N2CCCCC2)c(C)c1CN1C(=O)c2ccccc2C1=O,-8.3,
O=C(Nc1scc(-c2ccccc2)c1C(=O)O)c1ccco1,0.3,
CC(CC1C(C#N)=C(N)SC(N)=C1C#N)c1ccccc1 (configuration not stated),38.1,
COC(=O)C1=C(C)N(c2cccc(Cl)c2)C(=O)C1,2.1,
CCOc1cc2[nH]c(=O)n(CCCCCC(=O)NCc3ccc4c(c3)OCO4)c(=O)c2cc1OCC,-4.5,
OCCN1CCN(C(=S)c2ccc(Cl)c(Cl)c2)CC1,92.9*,HIV RNase H inh-2=66.1*
CC(=O)NC(C)C(=O)OCc1ccc(Cl)cc1Cl (configuration not stated),-7.8,
O=C(Nc1ccc(F)cc1F)NC1CC(=O)N(Cc2ccccc2)C1 (configuration not stated),-6.4,
CN(C)c1nc(Nc2ccc(Cl)cc2)nc(OCC#N)n1,-53.9,
COc1ccccc1OCC(=O)Nc1cccc(C(=O)N2CCOCC2)c1,-6.7,
Cc1cc(C(=O)CSc2nnc(-c3cccs3)n2Cc2ccccc2)c(C)n1C,-47.2,
COc1ccc(S(=O)(=O)N(CC(=O)NCC2CCCO2)c2ccccc2)cc1OC (configuration not stated),-6.0,
CCOc1c(C)cc2[nH]c(CCC(=O)O)nc2c1C,-8.2,
CCCCCn1c(SCCc2ccccc2)nc2c1c(=O)[nH]c(=O)n2C,11.0,
COc1ccc(-n2ncc3c(N4CCCCC4)ncnc32)cc1,-11.9,
O=C(NCc1ccccc1)N(Cc1nc2ccccc2c(=O)[nH]1)C1CCCC1,-7.2,
CC1CCc2c(sc(NC(=O)c3noc4c3CCCC4)c2C(N)=O)C1 (configuration not stated),-0.9,
COc1ccc(-c2csc(N3CCC(C(N)=O)(N4CCCCC4)CC3)n2)cc1,21.4,
O=C(OCC1COc2ccccc2O1)c1c(F)cccc1F (configuration not stated),-99.8,
O=C(Nc1nnc(-c2ccccc2)s1)c1ccc(Cl)c(S(=O)(=O)N2CCOCC2)c1,6.4,
CCOC(=O)C(C(C)=O)c1c(Br)c(O)c(O)c2c(C(=O)c3ccc(C)cc3)coc12 (configuration not stated),94.8*,HIV RNase H inh-2=63.2*
NC(=O)c1cc(Cc2ccccc2)sc1NC(=O)c1ccco1,88.9*,HIV RNase H inh-2=31.1
CCOCC(=O)N1CCCC(C(=O)OCC)C1 (configuration not stated),-2.5,
CCOC(=O)C1CCCN(C(=O)Cn2sc3nc(C)cc(C)c3c2=O)C1 (configuration not stated),85.0*,HIV RNase H inh-2=50.8*
CSc1ccccc1NS(=O)(=O)c1ccccc1,-62.1,
SMILES,HIV RNase H inh-1,others
CCc1cccc2c(C#N)cn(CC(=O)NCCOC)c12,-11.3,
Clc1ccc(C(c2nnnn2C2CCCCC2)N(Cc2cccnc2)Cc2ccco2)cc1 (configuration not stated),9.0,
Cc1ccc(C)n1NC(=O)c1ccco1,-3.1,
O=C(c1ccc(CNS(=O)(=O)c2ccccc2)cc1)N1CCC2(CC1)OCCO2,8.5,
CN1CCN(C2=C(Cl)C(=O)N(c3ccc(Cl)c(Cl)c3)C2=O)CC1,96.3*,HIV RNase H inh-2=73.5*
CN=C(c1ccco1)n1c(=S)nc(-c2ccco2)n(C)c1=S,55.5*,HIV RNase H inh-2=?
COC(=O)Cn1nc(-c2ccccc2)c2ccccc21,-5.7,
CN1CCN(C2=C(Cl)C(=O)N(c3cccc(Cl)c3)C2=O)CC1,70.2*,HIV RNase H inh-2=16.5
S=c1[nH]ncn1-c1ccccn1,5.7,
COc1ccc(C(c2nnnn2C2CCCCC2)N2CCN(c3ccccc3)CC2)cc1 (configuration not stated),8.4,
CC(C)CCn1c(SCCc2ccccc2)nc2c1c(=O)[nH]c(=O)n2C,74.3*,HIV RNase H inh-2=5.1
CC(=O)Nc1c(O)n(C)c2ccccc12,6.7,
COc1ccc(S(=O)(=O)N2CCC(C(=O)Nc3ccccc3C)CC2)c2cccnc12,-51.9,
Cn1c(=O)n(CC(=O)N2CCOCC2)c2ccccc21,-2.9,
CN1CC2=Cc3ccccc3OC23Oc2ccccc2C=C3C1,-9.5,
CSCSC1=C(C#N)C(c2ccccc2Cl)C(C(C)=O)=C(C)N1 (configuration not stated),70.0*,HIV RNase H inh-2=42.0
COC(=O)c1ccc(-c2nc(O)c3cnccn23)cc1,1.2,
O=S(=O)(c1ccc(F)cc1)N1CCC(N2CCN(c3ccccc3)CC2)CC1,-6.1,
CCN(CC)CCNC(=O)CCCNC(=O)Cn1cnc2sc(C)c(C)c2c1=O,-2.6,
COc1ccc(N2CCN(c3ncnc4c3cnn4-c3ccc(C)cc3C)CC2)cc1,3.8,
COc1ccc(NC(=O)CSc2nnc(CNc3ccc(F)cc3)o2)c(OC)c1,1.0,
COc1ccc(N2C(=O)C(Cl)=C(N3CCCC3)C2=O)cc1,52.3*,HIV RNase H inh-2=-3.9
CSc1ccc(C2C(C#N)=C(N)Oc3c2ccc(=O)c2c(C)oc(C)c32)cc1 (configuration not stated),61.1*,HIV RNase H inh-2=66.9*
Cc1ccc(NC(=O)CS(=O)(=O)c2c[nH]c3ccccc23)c(C)c1,3.0,
Cc1cc(C)cc(NC(=O)NCc2nnc(SCc3ccccc3)n2C)c1,82.3*,HIV RNase H inh-2=46.7
SMILES,HIV RNase H inh-1,others
CCC(C)COC(=O)c1ccc(C(=O)O)cc1 (configuration not stated),-4.7,
CCCC[n+]1cc(/N=C(\[O-])OC)on1,83.9*,HIV RNase H inh-2=7.8
COC(=O)c1cccc(N2C(=O)C(Cl)=C(N3CCOCC3)C2=O)c1,83.3*,HIV RNase H inh-2=62.3*
Cc1ccc(-n2c(Cn3cnc4ccccc43)nnc2SCC(=O)O)cc1,1.3,
Cc1nc(C)c(C(=O)C2=C(O)C(=O)N(CCCn3ccnc3)C2c2ccc(Cl)cc2)s1 (configuration not stated),0.8,
Cc1cc(C)c2c(=O)n(CC(=O)N3CCC(N4CCCCC4)CC3)sc2n1,83.4*,HIV RNase H inh-2=58.3*
CC(C)CC(c1nnnn1Cc1ccccc1)N1CCN(C(=O)c2ccco2)CC1 (configuration not stated),-17.0,
O=C(N1CCN(CCO)CC1)N1c2ccccc2C=Cc2ccccc21,-6.4,
CCOC(=O)c1cc2sccc2n1CC(=O)N1CCCC1,-9.9,
COC(=O)c1cccc(Oc2nc(N3CCOCC3)nc(N3CCOCC3)n2)c1,-15.4,
CCC(C)Oc1ccccc1C1CC(=O)NC2=C1C(=O)CCC2 (configuration not stated),-0.9,
O=C1C(Cl)=C(N2CCOCC2)C(=O)N1c1ccccc1Cl,70.5*,HIV RNase H inh-2=26.7
C#CC(CC)(CC)NC(=O)c1c(C)noc1C,-3.9,
O=C(Nc1nnc(CCc2ccccc2)s1)c1ccco1,-13.4,
Oc1ccc(C=Nc2cccc3ncccc23)c(O)c1,1.4,
COC(=O)N1CCN(c2ccc(Cl)c(Cl)c2)CC1,-34.1,
CCC(Sc1nc(C)cc(C)n1)C(=O)O (configuration not stated),-8.7,
CCOC(=O)Nc1ccccc1C(=O)N1CCOCC1,-2.5,
CC1(C)OC(=O)C2(Cc3ccccc3N3CCCCC32)C(=O)O1 (configuration not stated),-11.8,
O=C(Nc1ccc(Cl)c(C(F)(F)F)c1)C1CCCN(S(=O)(=O)c2cnc[nH]2)C1 (configuration not stated),-5.7,
Oc1ccc(C(c2nnnn2C2CCCC2)N2CCc3ccccc3C2)cc1 (configuration not stated),11.0,
CCCCCn1c(SCCCC)nc2c1c(=O)[nH]c(=O)n2C,71.3*,HIV RNase H inh-2=60.9*
CC(OC(=O)c1cccc(NS(C)(=O)=O)c1)C(=O)Nc1ccc(N2CCOCC2)cc1 (configuration not stated),10.8,
CCOC(=O)CSC1=C(C#N)C(c2ccccc2F)C(C(C)=O)=C(C)N1 (configuration not stated),0.6,
CN(Cc1ccco1)C(=O)C1CCC(=O)N1Cc1ccc(F)cc1 (configuration not stated),-6.1,
Oc1ccc2c(c1)C1CCCC1(N1CCOCC1)O2 (configuration not stated),67.5*,HIV RNase H inh-2=32.6

# Screens (PubChem)
